Bioassay records deposited in PubChem by National Center for Advancing Translational Sciences (NCATS).
Hits are enriched below; roughly 3.8% of the tested compounds scored in any of these assays.
TGFb SMAD3 inh – TGF-b pathway inhibition; AID 588855; Potency, µM (titrated, usually from 46.1 µM), for inactives: at the top dose activity, negative = inhibition, hits mostly inhibitors; 410,000 tested, 1.2% active; HepG2 CAGA-GFP TGF-b/SMAD3 reporter, GFP fluorescence, 18 h; TGF-beta stimulated, 500 pg/mL final; note: % is set by controls: 0 for no effect and ±100 for the full control effect; nearly all actives have a fitted effect of over 65% in size
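HEPG2 CAGA-GFP reporter cells (1000/well, DMEM with 1% FBS) received compounds, then recombinant TGF-beta at 500 pg/mL final for 18 hours at 37 degrees C. Per-cell GFP summed per well was normalised to unstimulated and stimulated DMSO controls before curve fitting.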
ATXN2 expr inh – inhibitors of ATXN2 expression; Potency, µM (titrated, usually from 57 µM), without a hit: at the highest dose activity change, negative = inhibition, hits mostly inhibitors; AID 1745845; 360,000 tested, 0.72% active; HEK-293 ATXN2-luciferase reporter, luminescence, 24 h; note: % is set by controls: 0 for no effect and ±100 for the full control effect; nearly all actives have a fitted effect of over 55% in size
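ATXN2-luciferase reporter cells (luciferase flanked by upstream and downstream ATXN2 gene portions) were treated 24 h at 37 °C with compounds at up to 57 uM. SteadyGlo luminescence gave expression; GF-AFC fluorescence gave viability.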
A549 tox-1 – kills or reduces viability of A549 cells in Nrf2 counter-screen | A549 ARE-Fluc cells, CellTiter-Fluor viability, 18-24 h | Potency, µM (doses to about 46 µM), for the others: top-dose activity change, negative = cytotoxicity, actives largely listed as inhibitors | 390,000 tested, 0.16% active | AID 504648; note: % is set by controls: 0 for no effect and ±100 for the full control effect
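A549 ARE_Fluc cells in 5% FBS OPTI-MEM were exposed to compounds in concentration-response for 18-24 h at 37 deg C. Viability was read by CellTiter-Fluor fluorescence (Ex 405/Em 525) after 30 min, before the luciferase read.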
HepG2 viability – counter-screen for TGF-b inhibitors: cytotoxicity in HepG2 cells. HepG2 CAGA-GFP viability, ATP luminescence, 18 h. 410,000 tested, 0.76% active. Potency, µM (highest dose often 46.1 µM), for inactives: at the highest dose activity change, negative = cytotoxicity, most hits filed as cytotoxic
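HepG2 CAGA-GFP cells (1000/well, DMEM with 1% FBS) received compound, then TGF-beta at 500 pg/mL final, and were incubated 18 hours at 37 degrees C. Viability was read by CellTiter-Glo luminescence. Media-only wells were set as complete cell-killing and DMSO as no toxicity.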
S2 tox – reduces viability in counter-screen for ATXN expression inhibitors; AID 651635; 400,000 tested, 0.49% active; Potency, µM (top dose mostly 56.7 µM), most hits filed as cytotoxic; S2 cells (HEK-293 line with an ATXN2-luciferase reporter) viability, CellTiter-Fluor protease fluorescence, 24 h; note: nearly all actives have a fitted effect of over 40% in size
Nrf2 inh – blocks Nrf2 signaling | A549 ARE-Fluc reporter, luciferase luminescence, 18-24 h | Potency, µM (highest dose often 46 µM), for inactives: at the highest dose activity change, negative = inhibition, actives largely listed as inhibitors | 360,000 tested, 2.1% active | AID 504444; note: % is set by controls: 0 for no effect and ±100 for the full control effect; nearly all actives have a fitted effect of over 60% in size
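A549 ARE_Fluc cells, 5000/well, 5% FBS OPTI-MEM; compounds in dose-response, 18-24 h at 37 °C/5% CO2; CellTiter-Fluor viability read (Ex 405/Em 525), then BugLite luciferase luminescence = Nrf2 activity.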
FLuc counter 3 – firefly luciferase inhibition, Nrf2 hit validation; shares compounds with Nrf2 inh; purified firefly luciferase, luminescence inhibition; AID 720522; 1,400 tested, 4% active; Potency, µM (highest dose often 57.5 µM), without a hit: at the highest dose activity change, negative = inhibition, actives largely listed as inhibitors; note: % is set by controls: 0 for no effect and ±100 for the full control effect; nearly all actives have a fitted effect of over 65% in size
Target sequence (P08659 whole entry, looked up): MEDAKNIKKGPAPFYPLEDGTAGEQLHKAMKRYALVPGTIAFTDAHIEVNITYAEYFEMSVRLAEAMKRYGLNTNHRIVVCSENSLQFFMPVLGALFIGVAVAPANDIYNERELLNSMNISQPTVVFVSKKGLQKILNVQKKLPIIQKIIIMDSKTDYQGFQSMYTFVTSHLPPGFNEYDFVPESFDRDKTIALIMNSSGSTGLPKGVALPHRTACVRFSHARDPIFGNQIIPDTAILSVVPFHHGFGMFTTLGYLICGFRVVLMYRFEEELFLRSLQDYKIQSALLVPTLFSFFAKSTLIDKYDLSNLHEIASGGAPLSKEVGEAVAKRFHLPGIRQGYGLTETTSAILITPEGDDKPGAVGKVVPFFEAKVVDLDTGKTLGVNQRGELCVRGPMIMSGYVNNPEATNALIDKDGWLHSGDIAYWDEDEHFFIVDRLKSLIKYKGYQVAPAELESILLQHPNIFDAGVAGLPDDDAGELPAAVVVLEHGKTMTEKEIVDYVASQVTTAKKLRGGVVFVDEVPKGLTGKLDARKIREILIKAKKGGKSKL
A549 tox-2 – toxic to A549 ARE-Fluc cells in Nrf2 counterscreen; shares compounds with Nrf2 inh; A549 ARE-Fluc cells, cytotoxicity counterscreen; Potency, µM (highest dose often 46.1 µM), without a hit: top-dose activity change, negative = cytotoxicity, hits mostly inhibitors; 1,400 tested, 2% active; AID 720523;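 note: cells exposed to compounds for 18 to 24 hours; % is set by controls: 0 for no effect and ±100 for the full control effect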
ARE-Fluc inh – Nrf2 inhibition confirmed, A549 ARE-luciferase; 1,400 tested, 74% active; A549 ARE-firefly luciferase reporter, luminescence; shares compounds with Nrf2 inh; Potency, µM (doses to about 46.1 µM), inactives show at the top dose activity change, negative = inhibition, hits mostly inhibitors; note: % is set by controls: 0 for no effect and ±100 for the full control effect; nearly all actives have a fitted effect of over 65% in size
Numbers without * were called inactive; i = inactive; u = inconclusive; x = no result shown; ! = not active in a repeat. Calls come from the whole dose curve; as a rule, active = well fitted curve in the direction sought with a large enough effect; inconclusive = small, poorly fitted or top-dose-only effect, or another doubt; inactive = no such curve, though single readings can be large; an effect the other way counts as inactive or inconclusive. Potency is the fitted concentration of half-maximal effect.

SMILES | TGFb SMAD3 inh | ATXN2 expr inh | A549 tox-1 | HepG2 viability | S2 tox | Nrf2 inh | FLuc counter 3 | A549 tox-2 | ARE-Fluc inh
CC(=O)C1CCC2C3CCC4=CC(=O)CCC4(C)C3(F)C(O)CC12C (centres undefined) | -0.4% | 0.3% | -2.8% | -2.1% | i | 0.92µM* | 2.4% | -1.2% | 2.06µM*
O=C(Nc1ccc(N2CCOCC2)cc1)c1ccc(Cl)c(S(=O)(=O)N2CCCCC2)c1 | -2.6% | x | -7.3% | 27.1% | u | 4.11µM* | -2.3% | -2.7% | 5.17µM*
CCC(C(=O)OCC(=O)C1(O)CCC2C3CCC4=CC(=O)CCC4(C)C3C(O)CC21C)C(C)C (centres undefined) | u | u | -2.6% | 0.7% | u | 1.16µM* | -0.6% | -29.1% | x
COc1cc(/C=C/c2ccc(O)cc2)cc(OC)c1 | -10.1% | 8.7% | -3.1% | -37.4% | i | 4.5% | x | x | x
COC(=O)N/N=C/c1cc(Cl)c(OCc2ccc(F)cc2)c(OC)c1 | 5.5% | -24.6% | -1.5% | 7.3% | u | -17.9% | x | x | x
Cc1sc2ncn(CCC(=O)O)c(=O)c2c1C | 10.8% | 3.4% | -3.8% | 5.1% | i | 5.8% | x | x | x
COCCn1c(C)cc(C(=O)CSc2nnc(C)s2)c1C | 11.7% | 5.01µM* | -1.9% | -4.5% | i | 14.6µM* | x | x | x
Cc1cccc(N2CCN(C(=O)CCNS(=O)(=O)c3ccc4c(c3)CCC(=O)N4)CC2)c1C | -26.7% | -13.6% | x | -11.7% | i | 5.8µM* | 0.8% | 0.9% | u
CC(=O)Nc1cccc(-c2nc3ccccc3[nH]2)c1 | u | 24.5% | 0.1% | -0.1% | i | 15.1% | x | x | x
O=c1c2ccccc2sn1-c1cc(S(=O)(=O)N2CCOCC2)ccc1N1CCCC1 | -27.1% | -11.7% | -0.4% | -9.0% | i | 6.5% | x | x | x
O=C(CN(Cc1ccco1)C(=O)c1ccc([N+](=O)[O-])cc1)Nc1ccccc1C(F)(F)F | 1.6% | x | -7.9% | 2.2% | i | 6.4% | x | x | x
O=C(Nc1ccc2c(c1)N(C1CCCC1)C(=O)c1ccccc1S2)c1ccc(F)cc1 | 25.7% | 54.2% | -14.8% | -24.1% | i | x | x | x | x
Nc1ccccc1NC1CCCCC1 | -14.0% | 16.1% | -21.0% | -12.9% | i | -0.6% | x | x | x
Cc1cc2sc3ccc(C#CC4(O)CCCCC4)cc3c(=O)c2cc1C | 0.4% | -58.6% | -4.1% | -6.1% | i | 0.206µM* | 0.0849µM* | -16.8% | 9.2µM*
Oc1cccc2c(CC(O)c3c[nH]c4ccccc34)ccnc12 (centres undefined) | u | x | x | -3.2% | x | x | -14.7% | -29.0% | 4.11µM*
COc1ccc(NC(=O)CN(C)CC(=O)Nc2sc3c(c2C#N)CCC3)cc1 | -0.5% | -12.3% | -6.9% | -12.8% | i | 5.2% | x | x | x
CNC(=S)N/N=C(\C)c1ccc(Cl)c(Cl)c1 | -14.1% | -8.0% | 0.1% | -0.9% | i | -2.1% | x | x | x
